# Only some compounds are listed: those with a hit (about 6.5% of all), similar ones and a draw of the others.
# Vaccinia Venus: vaccinia inhibition (Venus reporter) | Vaccinia virus Venus reporter expression, fluorescence | Potency, µM (highest dose often 36.5 µM), for inactives: top-dose activity change, negative = inhibition, usual class: inhibitors | actives 0.46% (n = 330,000); calls by dose curve; tested in A549 cells; note: potency is the fitted concentration of half-maximal effect; nearly all actives have a fitted effect of over 30% in size
# VACV mCherry inh: inhibitors of vaccinia virus infection (mCherry reporter signal) | Vaccinia virus mCherry reporter infection, fluorescence | Potency, µM (highest dose often 36.5 µM), for inactives: top-dose activity change, negative = inhibition, hits mostly inhibitors | actives 0.63% (n = 310,000); calls by dose curve; tested in A549 cells; note: potency is the fitted concentration of half-maximal effect; nearly all actives have a fitted effect of over 35% in size
# MARV entry inh: Marburg virus entry inhibition | Marburg virus pseudotyped entry inhibition, cell reporter | Potency, µM (doses to about 37.8 µM), without a hit: at the highest dose activity change, negative = inhibition, most hits filed as inhibitors | actives 1.8% (n = 300,000) | AID 540276; calls by dose curve; tested in HEK293 cells; note: potency is the fitted concentration of half-maximal effect
# Lassa entry inh: blocks Lassa virus binding to or entry into cells; Lassa virus pseudotype entry inhibition, cell reporter; Potency, µM (doses to about 37.9 µM), for inactives: top-dose activity change, negative = inhibition, most hits filed as inhibitors; actives 1.2% (n = 300,000); AID 540256; calls by dose curve; tested in HEK293 cells; note: potency is the fitted concentration of half-maximal effect; nearly all actives have a fitted effect of over 50% in size
# HCMV inh: human cytomegalovirus inhibition | actives 4.5% (n = 410,000) | AID 1259415 | HFF cells, HCMV-luciferase reporter, 72 h; active compounds read low | activity change, negative = inhibition, % at 57.5 µM; in the data active = activity change below about -60%; inconclusive = no clear call, values can overlap the other calls; inactive = above about -39%
#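 Two compound doses tested in HFFs infected with HCMV-luciferase, MOI 1 PFU/cell, 72 h at 37C. Lysate luminescence read with OneGlo; data normalized against buffer-only and 10uM Salinomycin inhibitor controls.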
# FMDV inh: foot and mouth disease virus antiviral activity; FMDV antiviral cell-based qHTS; Potency, µM (series often up to 57.9 µM), without a hit: top-dose activity change, negative = inhibition, hits mostly inhibitors; actives 1.2% (n = 410,000); AID 1159524; calls by dose curve; tested in HEK293T cells; note: read-out not given here; potency is the fitted concentration of half-maximal effect; nearly all actives have a fitted effect of over 45% in size
# * = called active by the depositor; i = inactive; ? = inconclusive; nt = no result shown; [ ] = another dose, or the depositor's remark. % is set by controls: 0 for no effect and ±100 for the full control effect.
SMILES,Vaccinia Venus,VACV mCherry inh,MARV entry inh,Lassa entry inh,HCMV inh,FMDV inh
O=C(CSc1nc(=O)n(Cc2ccco2)c2c1CCC2)Nc1cccc(F)c1,-5%,-23%,nt,1%[46.1 µM],-39,-7%
COc1ccc(-c2csc(NC(=O)c3ccccc3C(=O)O)n2)cc1,-14%,i,nt,nt,-3,0%
CCCCNc1c(-c2cccc(-c3ccc(OC)cc3)c2)nc2ccc(C)cn12,?,13µM*,nt,nt,3,28µM*
COc1ccc(-c2csc(C(C)(O)c3ccc(F)c(F)c3)n2)cc1 (stereo not given),?,i,nt,nt,-63*,-28%
Cc1ccc2c(c1)NC(=O)CC(c1ccccc1)=N2,-8%,-12%,-27%,24%,?,11%
COc1ccc2c(c1)C(=O)C(=O)N2CC1COc2ccccc2O1 (stereo not given),nt,nt,nt,nt,-82*,-19%
O=C(c1cc(-c2ccncc2)nc2ccccc12)N1CCN(c2ccccn2)CC1,nt,nt,?,-7%,14,-9%
CCN(CC(=O)Nc1c(F)cccc1F)C(=O)CSCC(=O)Nc1ccc(OC)cc1,-9%,-21%,22%,21%,?,-2%
CCCCn1c(-c2csc3c2CCC(C)C3)n[nH]c1=S (stereo not given),nt,nt,-2%,15%,-61*,-16%
CCCOc1ccc(C(=O)Nc2ccc(Cl)cn2)cc1,-24%,nt,6.3µM*,18µM*,-6,?
COc1ccc(C(=O)Nc2ccc(/C(C)=N/NC(=O)c3ccccc3O)cc2)cc1OC,-8%,i,13µM*,13%,-3,-4%
CCOc1cccc(C(=O)Nc2nnc(-c3ccco3)s2)c1,-7%,nt,4µM*,?,55,-38%
Cc1ccc(C)c(NC(=O)C2(C)CC3c4ccccc4C2c2ccccc23)c1 (stereo not given),-1%,-4%,-18%,?,-105*,-1%
COc1ccccc1C(=O)Nc1nnc(-c2ccco2)s1,-4%,-13%,?,-25%,44,nt
Cc1ccc(Sc2ccc(C(=O)N3CCOCC3)cc2[N+](=O)[O-])cc1,nt,nt,nt,nt,-75*,-22%
CCCCOc1ccc(C)cc1CN(CCO)CCO,-8%,i,-22%,-13%,-12,nt
O=C(Nc1cccc(F)c1)c1ccc(CSc2ccccc2)o1,4%,-5%,7.3µM*,5.2µM*,-11,21%
COc1ccc(OC)c(-c2cc(Cl)c3c(c2)CC(CNC(=O)c2cccnc2SC)O3)c1 (stereo not given),-13%,-15%,nt,nt,nt,-3%
Cc1[nH]nc(-c2cccnc2)c1N=NN(C)C,?,?,7.1µM*,?,62,?
COc1ccc(CN2CCC(C(=O)Nc3ccc(Oc4ccccc4)nc3)CC2)cc1F,-24%,-2%,?,?,-70*,?
CC(C)CN(C)c1nc(N)c(C(=O)N=C(N)N)nc1Cl,nt,nt,7.1µM*,nt,nt,nt
COCCCNC(=O)C1CCN(c2cc(C)nc3c(-c4ccc(OC)c(OC)c4)c(C)nn23)CC1,1%,1%,11%[46.1 µM],1%[46.1 µM],4,0%
COCCN1Cc2cc3cc(C)ccc3nc2SC1=Nc1cccc(OC)c1,nt,nt,nt,nt,5,-14%
Cc1ccc(-n2nc3c(=O)n(C(C)C(=O)NCCC4=CCCCC4)nc(C)c3c2C)cc1 (stereo not given),nt,nt,nt,nt,-61*,14µM*
O=C1Nc2cc(C(=O)NCCN3CCCCCC3)ccc2S/C1=C\c1ccccc1,nt,nt,nt,nt,-100*,-21%
SMILES,Vaccinia Venus,VACV mCherry inh,MARV entry inh,Lassa entry inh,HCMV inh,FMDV inh
C/C(=N\NC(=O)c1ccc(Cl)cc1)c1ccc(N2CCOCC2)cc1,-9%,i,2%,8%,46,0%
CCn1nc(C)c(/C=C/C(=O)Nc2ccc(C)cc2C)c1C,-20%,i,0%,?,-73*,-26%
C=CCCN1[C@@H](Cc2ccccc2)COc2ccccc2S1(=O)=O,nt,nt,nt,?,-19,nt
O=C(Nc1ccc2c(c1)N(S(=O)(=O)c1cccs1)CCC2)c1c(F)cccc1F,-14%,?,?,?,-36,28%
COc1cccc(-n2nnc3c(=O)n(Cc4ccc(Cl)cc4)cnc32)c1,nt,nt,2%,?,7,31%
O=C(c1ccc(CSc2nc3ccncc3[nH]2)cc1)N1CCCCC1,-11%,-5%,-6%,-12%,10,-14%
N#Cc1ccc(OCC(=O)NNC(=S)NC(=O)C2CC2)cc1,-10%,i,25%,-7%,4,2%
Oc1cccc(-c2nc3ccccc3s2)c1,-20%,nt,7.1µM*,?,178,-44%
COC(=O)[C@@H]1CC[C@H](C)[C@@H](c2ccc(C)cc2)N1C(=O)c1ccc(C=NOC[C@@H](O)COCc2ccco2)cc1,nt,nt,?,15%[14.3 µM],nt,nt
CC(=O)Nc1nc2ccccc2n1Cc1ccccc1,-4%,-14%,-26%,-13%,-11,nt
CCCCn1cnc2c(SCc3ccc([N+](=O)[O-])cc3)nc(N)nc21,?,4µM*,-9%,-24%,-21,-14%
O=C(c1ccccc1)c1ccc(OCC(O)CN2CCN(S(=O)(=O)N3CCCCC3)CC2)cc1 (stereo not given),nt,nt,-20%,?,-67*,14µM*
C[C@@H]([C@H](O)c1ccc(O)cc1)N1CCC(Cc2ccccc2)CC1,nt,nt,21µM*,nt,nt,-26%
C=C(C)C1CC23C(=O)[C@]4(C(=O)c5ccccc5)C[C@@]5(C)CCC(CC2C1(C)C)(C4=O)[C@@]35OC (stereo not given in full),nt,nt,9%[14.2 µM],nt,nt,nt
CC(=O)NC1=C(N(C)C2CCS(=O)(=O)C2)C(=O)c2ccccc2C1=O (stereo not given),-1%,-10%,?,7.1µM*,-33,13µM*
Cc1ccc(C)c(CN2CCc3nnc(CNC(=O)c4cc(C)oc4C)n3CC2)c1,-13%,-20%,nt,nt,nt,-21%
CCOc1ccc(Br)cc1S(=O)(=O)NC1=NCCCCC1,-11%,-15%,?,14%,-64*,21%
CCOC(=O)C1CCN(C(=O)COc2cccc(C)c2)CC1,-9%,4µM*,1%,5%,-3,nt
O=c1ccn2c(n1)OC1CC2OC1COC(c1ccccc1)(c1ccccc1)c1ccccc1 (stereo not given),nt,nt,nt,nt,-1,nt
CCN(CC)c1ccc(SS(=O)(=O)O)cc1,15%,nt,3%,?,-37,-15%
COc1ccc(OC)c(C(c2nnnn2C2CCCC2)N2CCN(c3ccccc3F)CC2)c1 (stereo not given),-22%,nt,10µM*,?,-2,11%
Nc1ncnc2c1c(-c1ccc(Oc3ccccc3)cc1)cn2C1CCCC1,?,-10%,?,?,-64*,?
C=C(CO[C@@H]1C=C[C@@H](c2ccccc2)O[C@@H]1CO)c1ccccc1,nt,nt,-2%[14.2 µM],nt,nt,nt
COc1ccc(-c2cn3cccnc3n2)cc1NC(=O)c1cc(C)cc(C)c1,-5%,-9%,nt,-28%[46.1 µM],-3,-19%

# Source: PubChem
